A selection: hits, their analogues and other compounds. The true share with any hit is near 17%.
DT40 TDP1 CPT – growth inhibition of DT40 Tdp1-/-;hTDP1 cells with camptothecin (screen for TDP1 inhibitors); AID 686979; Potency, µM (series often up to 46.2 µM), for the others: at the top dose activity change, negative = growth inhibition, usual class: inhibitors; hit rate 12% among 420,000; chicken DT40 Tdp1-/-;hTDP1 cells + 20 nM CPT, ATP luminescence, 48 h; also: % is scaled to controls: 0 for no effect and ±100 for the full control effect; nearly all actives have a fitted effect of over 55% in size
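Cell growth measured by CellTiter-Glo luminescence after a minimum 48 h, 37 C compound exposure with 20 nM CPT in Tdp1-knockout DT40 cells stably expressing hTDP1, seeded 400/well; qHTS titration format.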
TDP1 cell noCPT – qHTS for Inhibitors of human tyrosyl-DNA phosphodiesterase 1 (TDP1): qHTS in cells in absence of CPT | DT40 Tdp1-/- hTDP1 cells, no CPT, ATP luminescence, 48 h | Potency, µM (doses to about 46.2 µM), for the others: at the top dose activity change, negative = growth inhibition, actives largely listed as inhibitors | hit rate 15% among 420,000; also: % is scaled to controls: 0 for no effect and ±100 for the full control effect; nearly all actives have a fitted effect of over 55% in size
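Growth of hTDP1-complemented DT40 Tdp1-knockout cells is measured by ATP luminescence after at least 48 hr compound exposure at 37 °C, with DMSO substituting for the 20 nM CPT used in the parallel screen.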
ATXN viability – viability counter-screen for ATXN expression inhibitors; S2 cells (HEK-293 line with an ATXN2-luciferase reporter) viability, CellTiter-Fluor protease fluorescence, 24 h; Potency, µM (top dose mostly 56.7 µM), actives largely listed as cytotoxic; hit rate 0.49% among 400,000; also: nearly all actives have a fitted effect of over 40% in size
HepG2 tox – counter-screen for TGF-b inhibitors: cytotoxicity in HepG2 cells; Potency, µM (titrated, usually from 46.1 µM), for inactives: top-dose activity change, negative = cytotoxicity, actives largely listed as cytotoxic; HepG2 CAGA-GFP viability, ATP luminescence, 18 h; hit rate 0.76% among 410,000
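CellTiter-Glo luminescence gave cytotoxicity after 18 hours at 37 degrees C. The cells were HepG2 CAGA-GFP in 1% FBS DMEM, stimulated with 500 pg/mL TGF-beta after compound addition. %Activity was normalised to no-cell wells (complete cell-killing) and DMSO (no toxicity), and curves were fitted and classified.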
TGFb SMAD3 inh – blocks TGF-b signaling; hit rate 1.2% among 410,000; HepG2 CAGA-GFP TGF-b/SMAD3 reporter, GFP fluorescence, 18 h; TGF-beta stimulated, 500 pg/mL final; Potency, µM (top dose mostly 46.1 µM), without a hit: at the top dose activity, negative = inhibition, usual class: inhibitors; also: % is scaled to controls: 0 for no effect and ±100 for the full control effect; nearly all actives have a fitted effect of over 65% in size
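First, reporter cells (HEPG2 CAGA-GFP) rested 2 h at 37 degrees C. Next, compounds were pinned in and TGF-beta added to 500 pg/mL final. After 18 h, GFP was imaged per cell and summed per well.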
ATXN2 expr inh – inhibitors of ATXN2 expression. Potency, µM (top dose mostly 57 µM), for inactives: at the highest dose activity change, negative = inhibition, hits mostly inhibitors. hit rate 0.72% among 360,000. HEK-293 ATXN2-luciferase reporter, luminescence, 24 h. AID 1745845; also: % is scaled to controls: 0 for no effect and ±100 for the full control effect; nearly all actives have a fitted effect of over 55% in size
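ATXN2-luciferase reporter cells (luciferase flanked by upstream and downstream ATXN2 gene portions) were treated 24 h at 37 °C with compounds at up to 57 uM. SteadyGlo luminescence gave expression; GF-AFC fluorescence gave viability.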
* marks the source's active call; other numbers are inactive results; i = inactive; ? = inconclusive; . = not tested or not shown; [ ] = remark or other dose. Calls follow the shape of the dose curve; as a rule, active = well fitted curve in the direction sought with a large enough effect; inconclusive = small, poorly fitted or top-dose-only effect, or another doubt; inactive = no such curve, though single readings can be large; an effect the other way counts as inactive or inconclusive. Potency is read from the fitted curve at half-maximal effect.

SMILES | DT40 TDP1 CPT | TDP1 cell noCPT | ATXN viability | HepG2 tox | TGFb SMAD3 inh | ATXN2 expr inh
Cn1c(=O)cc(SCC(=O)NCc2ccc(F)cc2)c2ccccc21 | ? | 12µM* | i | -20% | -9% | 13%
O=c1c(-c2cc(F)cc(F)c2)nc2cnc(N3CCOCC3)nc2n1Cc1cccs1 | 9% | 2% | . | . | . | .
c1ccc(CN2CCN(c3nc(-c4ccccc4)nc(-n4ccnc4)n3)CC2)cc1 | 16µM* | 18µM* | ? | 0% | ? | -18%
O=C(Nc1cccc(Cl)c1)c1cc(S(=O)(=O)N2CCC3(CC2)OCCO3)ccc1F | ? | ? | i | -23% | 0% | -28%
C=CC(=O)Nc1ccc(N(C)c2ccnc(Nc3ccc(N4CCN(C)CC4)cc3)n2)cc1 | ? | 16µM* | 14µM* | -3% | ? | -37%
O=C1NC(c2ccc(O)cc2)Nc2ccccc21 (stereo not given) | ? | ? | i | -12% | 0% | -6%
O=C(Nc1ccccn1)c1ccc(Cl)c(S(=O)(=O)N2CCc3ccccc32)c1 | 16µM* | ? | i | -8% | ? | -32%
COc1ccccc1N1C(C)=CC(=C(C#N)c2nc3ccccc3s2)C=C1C | 8.2µM* | 13µM* | i | -24% | 7% | 4%
CCN1C(=O)N/C(=C/c2cc(C)n(Cc3ccccc3)c2C)C1=O | 18µM* | ? | i | -9% | -2% | 29%
CCC(OC(=O)C(C)N1C(=O)C(=O)c2ccccc21)C(=O)Nc1ccccc1OC (stereo not given) | 4.6µM* | 5.8µM* | i | -5% | -22% | 9%
CCOc1ccc(CCNC(=O)CSc2nc3ccccc3nc2Cc2ccc(C)cc2)cc1OCC | -29% | -21% | i | 13% | 22% | 3%
c1coc(CNc2nc3ccccc3s2)c1 | 1% | 2% | i | -72% | -30% | 79%
CC(=O)C1=CN(Cc2ccccc2)CCC1=O | -1% | -8% | i | -3% | -1% | -3%
COc1ccc(-c2noc(CSc3nnc(-c4ccncc4)n3-c3ccccc3)n2)cc1 | 16µM* | 23µM* | ? | -20% | ? | ?
CC(C)CCNc1nc(N)c([N+](=O)[O-])c(N2CCCCCC2)n1 | ? | 16µM* | ? | -127% | ? | .
Cc1cc(C)n(-c2nnc(C)n2/N=C/c2ccco2)n1 | -9% | -2% | i | -20% | 17% | 1%
Cc1cccc(N2CCN(C(=O)Cc3ccccc3[N+](=O)[O-])CC2)c1C | -18% | 21µM* | . | -3% | -14% | .
O=C(CSc1ccccc1)N1CCc2c([nH]c3ccccc23)C1c1ccc(F)cc1 (stereo not given) | ? | ? | . | -22% | ? | .
Cn1c2ccccc2c2cc(/C=N/NC(=O)c3cc(O)ccc3O)ccc21 | 12µM* | 15µM* | ? | -9% | 2% | -37%
Cc1cc(C(=O)CSc2nnnn2-c2ccc(O)cc2)c(C)n1C | ? | 16µM* | i | -3% | 3% | -11%[11.3 µM]
Cc1cccc(NC(=O)Cc2nc(-c3c[nH]c(C(=O)N4CCCC4)c3)cs2)c1 | ? | ? | ? | 0% | -27% | -26%
CC(C)n1nc(C(=O)Nc2cccc(S(=O)(=O)N3CCOCC3)c2)c2ccccc2c1=O | 21µM* | ? | i | -26% | 4% | -8%
CCOC(=O)C1CCN(S(=O)(=O)c2ccc(CC)cc2)CC1 | 21µM* | ? | i | 3% | 5% | -7%
Cn1cc(CC(=O)N2CCN(c3ccccc3F)CC2)c2ccccc21 | ? | ? | i | -14% | -12% | 0%
CCOC(=O)N(C)C[C@H]1OCc2cnnn2CCCC(=O)N([C@H](C)CO)C[C@H]1C | 1% | -3% | i | -7% | 3% | -3%
SMILES | DT40 TDP1 CPT | TDP1 cell noCPT | ATXN viability | HepG2 tox | TGFb SMAD3 inh | ATXN2 expr inh
Cc1cc(C)cc(NC(=S)NCCSc2ccc(Cl)cc2)c1 | ? | 21µM* | i | -45% | ? | ?
CC(C)(C)N(Cc1ccccc1)C(=O)CSc1nnc(CNc2ccc(F)cc2)o1 | 11µM* | ? | ? | -10% | -25% | -20%
Cc1nc(SCc2cccc(F)c2)c2oc3ccccc3c2n1 | -9% | ? | i | 0% | -10% | -15%
COC(=O)c1ccccc1NC(=O)CN(C)S(=O)(=O)c1ccc(OC)c(C)c1 | 23µM* | ? | i | -13% | 12% | -10%
CSc1ccc(CN2CCOc3ccc(CN4CCCCC4CO)cc3C2)cc1 (stereo not given) | -9%[9.04 µM] | ? | i | . | . | .
CC(C)(C)c1ccc(C(=O)c2c[nH]c(C(=O)NCC3CCCO3)c2)cc1 (stereo not given) | ? | 15µM* | i | -6% | 15% | 36%
Cc1ccc2cccc(CC(=O)NN)c2c1 | -4% | -23% | i | 3% | 4% | .
CCn1c(-c2ccccc2SC)n[nH]c1=S | 15% | 16µM* | i | 0% | -5% | -5%
CCOC(=O)/C(=C/Nc1ccc(F)c(F)c1)[N+](=O)[O-] | 4% | 4% | i | -9% | 11% | 5%
CC1Cc2cc(S(=O)(=O)CCC(=O)NCc3ccccc3Cl)ccc2N1C(=O)C1CC1 (stereo not given) | 7.3µM* | 7.3µM* | . | -11% | -6% | .
CC(=O)c1c(C)[nH]c(C(=O)CSc2nnc(NC3CC3)s2)c1C | ? | 15µM* | i | -4% | 3% | -16%
O=C(COc1nsnc1N1CCOCC1)N/N=C/c1ccccc1O | 4.6µM* | 2.6µM* | i | -54% | -11% | ?
Cc1ccc(S(=O)(=O)NCc2ccc(C(=O)N3CCN(Cc4ccccc4)CC3)cc2)cc1 | ? | ? | i | -29% | ? | -25%
C[N+]1(CC(=O)c2ccc(-c3ccccc3)cc2)CCOCC1 | ? | -16% | . | 23% | 11% | .
O=S(=O)(NCc1cn2ccsc2n1)c1ccc(Oc2ccccc2)cc1 | 9.2µM* | 10µM* | i | -3% | 5% | -20%
CN1CCN(CCNC(=O)c2ccc(CS(=O)c3ccc(Br)cc3)o2)CC1 (stereo not given) | -1% | 3% | i | -2% | -17% | .
